The assay relates to MIWI (PIWIL1) piRISC loaded with L1MC piRNA (30 nt). The assay can be described thus: pre-steady-state target cleavage rate (min^-1); MIWI and MILI are mouse PIWI proteins and EfPiwi is from a freshwater sponge; tags in brackets are library labels; higher = faster piRNA-guided slicing of the target. To be noted: guide: L1MC piRNA 5'p-UAACUAAAUACUAUGCAAGCUGUAGGUCCU
In a few lines: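 Using HEPES–potassium acetate buffer at 33 °C, 1 nM active affinity-purified piRISC with a single synthetic guide was mixed with 0.1 nM transcribed, DNA-blocked target RNA library for 0–8 or 0–960 min, with or without 500 nM GTSF1 partner protein. Uncleaved targets were sequenced and normalised to depth and to weakly complementary targets, and three trials were pooled with k3 capped at 0.0001 min^-1. A burst-and-steady-state fit gave the pre-steady-state cleavage rate.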

[1] abbreviates: auxiliary factor: 500 nM mouse GTSF1.
Where [2] appears, read: auxiliary factor: none (no GTSF1).

± gives the standard deviation. Whole data set: some 8,200 sequences, median “pre-steady-state target cleavage rate” near 0.024, cut for the highest 2% near 1.3. For the sample, the highest values were picked, then their nearest neighbours and some sequences at random.

UCCUCCUACAGCUUGCAUAGUAUCUUAGUUA: the “pre-steady-state target cleavage rate” value by setting is: under setting [1], 0.96 ± 0.045; under setting [2], 0.016 ± 0.0044. For UGGAGCUUCAGCUUGCAUAGUAUUUAGUUA the same measures were 1.34 ± 0.048 and 0.0706 ± 0.01. The matching figures for UCCUGGAACAGCUUCAUAGUAUUUAGUUA: 0.95 ± 0.051 and 0.00772 ± 0.0027. Take UGGACCUACAGGUUGCAAAGUAUUUAGUUA: the “pre-steady-state target cleavage rate” value worked out at 1.33 ± 0.082 under setting [1] and 0.02 ± 0.0043 under setting [2]. UCCUGGUACAGCAUGCAUAGUAUUUAGUAA: the “pre-steady-state target cleavage rate” value under setting [1] was 0.377 ± 0.04 and the “pre-steady-state target cleavage rate” value under setting [2] stood at 0.00875 ± 0.0024. The matching figures for UCCACGUACAGCUUGCAUAGUAUUUAGUAA: 0.521 ± 0.032 and 0.0319 ± 0.0057. As to UCCUGGAUCAGCUUGCAUAGUAUUUUAGUUA, the “pre-steady-state target cleavage rate” value reads like this: under setting [1], 0.979 ± 0.05; under setting [2], 0.0222 ± 0.0046.

In the case of UCCUCCUACAGCUUGCAUAGUAUUUACUUA, the “pre-steady-state target cleavage rate” value came out at 0.383 ± 0.042 under setting [1] and 0.0348 ± 0.0074 under setting [2].

On to UCCUGGAUGUCGUAGCAUAGUAUUUAGUUA, for which the “pre-steady-state target cleavage rate” value under setting [1] turned out to be 0.0153 ± 0.005. Consider UGCACCUACAGCUUGCAUUGUAUUUAGUUA, for which the “pre-steady-state target cleavage rate” value under setting [1] amounted to 0.808 ± 0.057 and the “pre-steady-state target cleavage rate” value under setting [2] was 0.0286 ± 0.0068.

Turning to UGGACCUACAGCUGGCAUAGUAUUUAGUUA, the “pre-steady-state target cleavage rate” value is, setting by setting: under setting [1], 1.04 ± 0.044; under setting [2], 0.0463 ± 0.011. UCGAUCCUACAGCUUGCAUAGUAUUUAGUUA: the “pre-steady-state target cleavage rate” value reads like this: under setting [1], 1.49 ± 0.042; under setting [2], 0.0686 ± 0.013. Take UCCUGGAUGAGCUAGCAUAGUAUAUAGUUA: the “pre-steady-state target cleavage rate” value is 0.194 ± 0.031 under setting [1] and 0.00454 ± 0.0041 under setting [2]. Take AAGACCUACAGCUUGCAUAGUAUUUAGUUA: the “pre-steady-state target cleavage rate” value came to 1.69 ± 0.062 under setting [1] and 0.0921 ± 0.015 under setting [2]. As to UGGCCUACAGCUUGCAUAGUAUUUAGUUA, the “pre-steady-state target cleavage rate” value reads like this: under setting [1], 1.46 ± 0.076; under setting [2], 0.0761 ± 0.014. For UCCACCAACUGCUUGCAUAGUAUUUAGUUA the same measures were 0.828 ± 0.036 and 0.0532 ± 0.0097.

Take UCCACCUACUGCUUGCUUAGUAUUUAGUUA: the “pre-steady-state target cleavage rate” value is, setting by setting: under setting [1], 0.816 ± 0.029; under setting [2], 0.0276 ± 0.0058. For UCGACCAUACAGCUUGCAUAGUAUUUAGUUA, the “pre-steady-state target cleavage rate” value reads like this: under setting [1], 0.86 ± 0.039; under setting [2], 0.0901 ± 0.015. The matching figures for AGCACCUACAGCAUGCAUAGUAUUUAGUUA: 1.02 ± 0.13 and 0.0663 ± 0.022. As to UGGUGGUACAGCUUGCAUAGUAUUUAGUUA, the “pre-steady-state target cleavage rate” value amounted to 1.3 ± 0.046 under setting [1] and 0.0711 ± 0.012 under setting [2].

For UCCUCCUACUGCUAGCAUAGUAUUUAGUUA, the “pre-steady-state target cleavage rate” value by setting is: under setting [1], 0.871 ± 0.033; under setting [2], 0.0164 ± 0.0031. UGGACCUACAGCUAUGCAUAGUAUUUAGUUA: the “pre-steady-state target cleavage rate” value worked out at 1.24 ± 0.11 under setting [1] and 0.0371 ± 0.0083 under setting [2]. Take UCCUGGAUGUGCGUUGCAUAGUAUUUAGUUA: the “pre-steady-state target cleavage rate” value reads like this: under setting [1], 0.28 ± 0.032; under setting [2], 0.00987 ± 0.0029. Regarding UCCUGGAUGUGCUUGCAUAGUAUUUAUUA, the “pre-steady-state target cleavage rate” value under setting [1] came out at 0.0179 ± 0.0058. With UGGACCAACAGCUUGCUUAGUAUUUAGUUA, the “pre-steady-state target cleavage rate” value is, setting by setting: under setting [1], 1.64 ± 0.092; under setting [2], 0.0497 ± 0.01. As for AGGACCUUGUGCUUGCAUAGUAUUUAGUUA, the “pre-steady-state target cleavage rate” value by setting is: under setting [1], 0.869 ± 0.046; under setting [2], 0.0654 ± 0.012. For UCCUGGUACAGCUAGCAUAGUAUUAAGUUA the same measures were 0.378 ± 0.051 and 0.00772 ± 0.0027. As for UCCUGGUACACGUUGCAUAGUAUUUUCAAA, the “pre-steady-state target cleavage rate” value under setting [1] turned out to be 0.0245 ± 0.013. As to UCCACCCUACAGCUUGCAUAGUAUUUAGUUA, the “pre-steady-state target cleavage rate” value under setting [1] worked out at 0.831 ± 0.055 and the “pre-steady-state target cleavage rate” value under setting [2] came out at 0.0575 ± 0.012.

As for UGGACCUACAGCUUGCAUAGUAUUUAUUA, the “pre-steady-state target cleavage rate” value was 0.126 ± 0.015 under setting [1] and 0.00594 ± 0.0034 under setting [2]. Take UCGACCUACAGCUCGCAUAGUAUUUAGUUA: the “pre-steady-state target cleavage rate” value under setting [1] was determined as 1.55 ± 0.04 and the “pre-steady-state target cleavage rate” value under setting [2] came out at 0.0682 ± 0.013. UGGACCUACAGCUUGCAUAGUUAUUACAAA: the “pre-steady-state target cleavage rate” value under setting [1] turned out to be 0.0207 ± 0.0062. Regarding ACGAGCUACAGCUUGCAUAGUAUUUAGUUA, the “pre-steady-state target cleavage rate” value came to 1.54 ± 0.057 under setting [1] and 0.094 ± 0.016 under setting [2]. The matching figures for UCCACCUACAGCUUGCAUAGUAUUUCAGUUA: 0.691 ± 0.081 and 0.0139 ± 0.0037.

Turning to UGGACCUACAGCUUGCUAUGUAUUUAGUUA, the “pre-steady-state target cleavage rate” value turned out to be 0.115 ± 0.016 under setting [1] and 0.00588 ± 0.001 under setting [2]. Regarding UGGACCUACAGCUUGCAAUAGUAUUUAGUUA, under setting [1], the “pre-steady-state target cleavage rate” value turned out to be 0.0655 ± 0.011. Regarding UCCUGCUACAGCUAGCAUAGAAUUUAGUUA, the “pre-steady-state target cleavage rate” value runs as follows: under setting [1], 0.528 ± 0.048; under setting [2], 0.0108 ± 0.0032.

UGGACCUUCAGCUUGCAUAGUAUUUAGUAA: the “pre-steady-state target cleavage rate” value under setting [1] was 1.07 ± 0.064 and the “pre-steady-state target cleavage rate” value under setting [2] stood at 0.0524 ± 0.011. Turning to UCCUCCAUCAGCUUGCAUAGUAUUUAGUUA, the “pre-steady-state target cleavage rate” value under setting [1] is 0.739 ± 0.027 and the “pre-steady-state target cleavage rate” value under setting [2] turned out to be 0.0679 ± 0.013. For UGGACGUACAGCUUGCAUAGUAAUUAGUUA, the “pre-steady-state target cleavage rate” value by setting is: under setting [1], 0.725 ± 0.048; under setting [2], 0.0371 ± 0.0089.

Take UCCUGGAACAGCUUGCAUAGUUAUUAGUUA: the “pre-steady-state target cleavage rate” value is, setting by setting: under setting [1], 0.113 ± 0.015; under setting [2], 0.015 ± 0.0044. As to UCCUGGAUGUGCUUGCAUAGUAUUUUGAAA, the “pre-steady-state target cleavage rate” value runs as follows: under setting [1], 0.0177 ± 0.0092; under setting [2], 0.00406 ± 0.0024. For the sequence UGGACCAUGAGCUUGCAUAGUAUUUACAAA, the “pre-steady-state target cleavage rate” value was 0.159 ± 0.021 under setting [1] and 0.00423 ± 0.0026 under setting [2]. Consider UCCACCUACAGCUUCCAUAGUAUUUACAAA, for which the “pre-steady-state target cleavage rate” value under setting [1] was 0.0165 ± 0.008. For UCCUGGAUCAGCUUGCAUAGUAUAUAGUAA, the “pre-steady-state target cleavage rate” value is 0.458 ± 0.054 under setting [1] and 0.0134 ± 0.0052 under setting [2].

Consider UCCUGGAUGUGCUUGCAUAGUAUUUUAGUUA, for which the “pre-steady-state target cleavage rate” value reads like this: under setting [1], 0.128 ± 0.018; under setting [2], 0.021 ± 0.0069. Take UGGACCUACAGCAUGCAUAGUAUUUAGUAA: the “pre-steady-state target cleavage rate” value came out at 0.977 ± 0.075 under setting [1] and 0.0303 ± 0.0065 under setting [2]. As to UCCUGGUAUCAGCUUGCAUAGUAUUUAGUUA, the “pre-steady-state target cleavage rate” value reads like this: under setting [1], 0.546 ± 0.06; under setting [2], 0.062 ± 0.014. On to UCGACCUACAGCUUGCAUAGUAGUUUAGUUA, for which the “pre-steady-state target cleavage rate” value reads like this: under setting [1], 0.574 ± 0.031; under setting [2], 0.0134 ± 0.0039. For UCCUGCUACAGCUUGCAUGUAUUUAGUUA, the “pre-steady-state target cleavage rate” value under setting [1] amounted to 0.413 ± 0.054 and the “pre-steady-state target cleavage rate” value under setting [2] was 0.00516 ± 0.0026. On to AGGACCUACAGCUUGCAAAGUAUAUAGUUA, for which the “pre-steady-state target cleavage rate” value was found to be 0.667 ± 0.049 under setting [1] and 0.0238 ± 0.0054 under setting [2].

As for UCCUGGAACAGCUUGGAUAGUAUUUACUUA, the “pre-steady-state target cleavage rate” value runs as follows: under setting [1], 0.0518 ± 0.0087; under setting [2], 0.0182 ± 0.0036. Regarding UCCUGGAAGAGCUUGCAUAGUAUUUACAAA, under setting [1], the “pre-steady-state target cleavage rate” value was found to be 0.0945 ± 0.02. With UCCUGGAUCAGCUUGCAUACUUUUUAGUUA, the “pre-steady-state target cleavage rate” value under setting [1] was found to be 0.014 ± 0.0033 and the “pre-steady-state target cleavage rate” value under setting [2] turned out to be 0.00335 ± 0.0016. Regarding “UCCUGGAACAGCUUGCAUAGUAUUUAGUUA [g2:g23:cont:t1A]”, the “pre-steady-state target cleavage rate” value is, setting by setting: under setting [1], 1.18 ± 0.034; under setting [2], 0.0833 ± 0.014. On to UGGACCUACAGCGUUGCAUAGUAUUUAGUUA, for which the “pre-steady-state target cleavage rate” value is, setting by setting: under setting [1], 1.33 ± 0.11; under setting [2], 0.0647 ± 0.013. For AGUGACCUACAGCUUGCAUAGUAUUUAGUUA, the “pre-steady-state target cleavage rate” value is, setting by setting: under setting [1], 1.38 ± 0.056; under setting [2], 0.0885 ± 0.015.

For the sequence UCCUCCUACAGCUUGCAUGGUAUUUAGUUA, the “pre-steady-state target cleavage rate” value by setting is: under setting [1], 1.66 ± 0.078; under setting [2], 0.0582 ± 0.011.

Take UCCUGGAUGAGCUAGCAUAGUAUUUAGUUA: the “pre-steady-state target cleavage rate” value runs as follows: under setting [1], 0.617 ± 0.05; under setting [2], 0.0107 ± 0.0036.

In the case of UCGACCUACAGCUUUGCAUAGUAUUUAGUUA, the “pre-steady-state target cleavage rate” value runs as follows: under setting [1], 1.4 ± 0.061; under setting [2], 0.0371 ± 0.0078. Consider UCCUGCUACAGCGUGCAUAGUAUUUAGUUA, for which the “pre-steady-state target cleavage rate” value came to 1.27 ± 0.074 under setting [1] and 0.0183 ± 0.005 under setting [2].

For the origin of these results see the supplement of paper PMC10338343.
